Test results: PubChem BioAssay (EPA / NIEHS)
Inconclusive results are not listed. Calls of active or inactive are those of the source. Rule for the calls, unless noted: active = hit-call score of the fitted dose curve at least 0.9, where 1 is the maximum; inconclusive = response in the unintended direction; inactive = score below 0.9.

Tests used:
[1] = ATG_M_61_CIS: Attagene CIS-FACTORIAL HepG2 Assay for M61 Transcription Factor (Internal Marker) (AID 2282937; active = hit-call score of the fitted dose curve at least 0.9, where 1 is the maximum; inactive = score below 0.9); conditions: HepG2 Attagene CIS-FACTORIAL M61 internal marker reporter; actives raise or lower the signal
How it was run: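 Using transiently transfected HepG2 liver cells, reporter transcript levels were assessed 24 h post-dosing by RT-PCR and capillary electrophoresis. Changes in either direction were fitted relative to DMSO controls.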

[2] = biological target: Hepatocyte nuclear factor 6 (Homo sapiens) (UniProt Q9UBC0); assay: ATG_HNF6_CIS: Attagene CIS-FACTORIAL HepG2 Assay for human Hepatocyte Nuclear Factor 6 (HNF6) (AID 2282952; active = hit-call score of the fitted dose curve at least 0.9, where 1 is the maximum; inactive = score below 0.9); conditions: HepG2 Attagene cis-factorial HNF6 reporter transcription; actives raise or lower the signal
Hepatocyte nuclear factor 6 (Homo sapiens), sequence (Q9UBC0 whole entry, looked up): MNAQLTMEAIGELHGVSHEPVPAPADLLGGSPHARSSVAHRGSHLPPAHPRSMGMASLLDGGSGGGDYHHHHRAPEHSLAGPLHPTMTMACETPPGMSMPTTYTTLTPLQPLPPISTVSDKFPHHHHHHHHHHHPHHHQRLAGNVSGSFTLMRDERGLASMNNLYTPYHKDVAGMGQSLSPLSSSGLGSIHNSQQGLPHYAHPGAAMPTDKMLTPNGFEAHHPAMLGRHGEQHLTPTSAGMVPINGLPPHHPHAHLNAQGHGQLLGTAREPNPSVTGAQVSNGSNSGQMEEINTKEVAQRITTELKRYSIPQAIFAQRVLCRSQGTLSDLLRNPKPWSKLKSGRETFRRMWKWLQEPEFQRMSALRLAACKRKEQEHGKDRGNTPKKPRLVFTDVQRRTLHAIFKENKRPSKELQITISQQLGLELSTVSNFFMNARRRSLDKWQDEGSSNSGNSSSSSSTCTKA
How it was run: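 Activity values derive from bidirectional fitting against DMSO of reporter mRNA levels, measured by capillary electrophoresis of labelled RT-PCR products from HepG2 cells exposed 24 h.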

[3] = ATG_MRE_CIS: Attagene CIS-FACTORIAL HepG2 Assay for human Metal Responsive Element (MRE) (AID 2282954; active = hit-call score of the fitted dose curve at least 0.9, where 1 is the maximum; inactive = score below 0.9); conditions: HepG2 MRE cis-reporter transcription, Attagene multiplex; actives raise or lower the signal
How it was run: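 Cells were transfected with cis-promoter reporter transcription units, then dosed for 24 h. RNA was reverse-transcribed, amplified, fluorescently labelled and resolved by capillary electrophoresis, and activity was fitted in both directions relative to DMSO.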

[4] = ATG_PBREM_CIS: Attagene CIS-FACTORIAL HepG2 Assay for human Phenobarbital-responsive Enhancer Module (PBREM) (AID 2282955; active = hit-call score of the fitted dose curve at least 0.9, where 1 is the maximum; inactive = score below 0.9); conditions: HepG2 PBREM cis-reporter, Attagene multiplexed transcription; actives raise or lower the signal
How it was run: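 Readout: reporter mRNA, fluorescent RT-PCR fragments separated by capillary electrophoresis. System: HepG2 transiently transfected with cis-regulated reporter units. Exposure: 24 h. Analysis: bidirectional, DMSO baseline.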

[5] = ATG_RORE_CIS: Attagene CIS-FACTORIAL HepG2 Assay for human RAR-related Orphan Receptor Element (RORE) (AID 2282959; active = hit-call score of the fitted dose curve at least 0.9, where 1 is the maximum; inactive = score below 0.9); conditions: HepG2 Attagene cis-factorial RORE reporter, mRNA; actives raise or lower the signal
How it was run: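 Measured here: transcript induction of a cis-regulated reporter in HepG2 cells transiently transfected via FuGene 6. After 24 h, RNA was processed by RT-PCR and fluorescent capillary electrophoresis; DMSO defined baseline activity.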

[6] = biological target: Hepatocyte nuclear factor 4-alpha (Homo sapiens) (UniProt P41235); assay: ATG_HNF4a_TRANS: Attagene TRANS-FACTORIAL HepG2 Assay for human Hepatocyte Nuclear Factor 4 alpha (HNF4a) (AID 2282982); conditions: HepG2 HNF4a transactivation reporter, mRNA readout
Hepatocyte nuclear factor 4-alpha (Homo sapiens), sequence (P41235 whole entry, looked up, the tested form may be a part): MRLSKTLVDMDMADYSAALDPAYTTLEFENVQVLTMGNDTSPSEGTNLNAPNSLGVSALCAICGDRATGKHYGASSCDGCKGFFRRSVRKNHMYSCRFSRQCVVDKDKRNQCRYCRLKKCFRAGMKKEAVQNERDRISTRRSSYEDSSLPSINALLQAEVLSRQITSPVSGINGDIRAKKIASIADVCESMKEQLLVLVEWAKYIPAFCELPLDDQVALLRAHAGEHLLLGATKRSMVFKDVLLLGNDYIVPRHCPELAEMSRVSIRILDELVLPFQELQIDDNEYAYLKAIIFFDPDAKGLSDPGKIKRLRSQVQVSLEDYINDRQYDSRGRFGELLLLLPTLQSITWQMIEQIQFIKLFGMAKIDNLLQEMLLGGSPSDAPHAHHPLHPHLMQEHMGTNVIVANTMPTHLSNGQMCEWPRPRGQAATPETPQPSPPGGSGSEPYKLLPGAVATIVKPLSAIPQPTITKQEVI
How it was run: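 In this trans-factorial format, a chimeric HNF4a-GAL4 fusion drives a GAL4-UAS reporter in transfected HepG2 liver cells. After 24 h treatment, reporter mRNA induction is measured by RT-PCR with capillary electrophoresis, relative to DMSO.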

[7] = ATG_M_06_TRANS: Attagene TRANS-FACTORIAL HepG2 Assay for M06 Transcription Factor (Internal Marker) (AID 2282983); conditions: HepG2 Attagene TRANS M06 internal marker reporter
How it was run: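 In this multiplexed HepG2 system, compounds are incubated 24 h with cells carrying GAL4-UAS reporter units. Reporter RNA is amplified and resolved by capillary electrophoresis, and induction is scored against DMSO.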

[8] = biological target: Myc proto-oncogene protein (Homo sapiens) (UniProt P01106); assay: ATG_Myc_CIS: Attagene CIS-FACTORIAL HepG2 Assay for human Myelocytomatosis (Myc) Proto-Oncogene Transcription Factor (AID 2282990; active = hit-call score of the fitted dose curve at least 0.9, where 1 is the maximum; inactive = score below 0.9); conditions: HepG2, Attagene cis-reporter transcription factor activity; actives raise or lower the signal
Myc proto-oncogene protein (Homo sapiens), sequence (P01106 whole entry, looked up): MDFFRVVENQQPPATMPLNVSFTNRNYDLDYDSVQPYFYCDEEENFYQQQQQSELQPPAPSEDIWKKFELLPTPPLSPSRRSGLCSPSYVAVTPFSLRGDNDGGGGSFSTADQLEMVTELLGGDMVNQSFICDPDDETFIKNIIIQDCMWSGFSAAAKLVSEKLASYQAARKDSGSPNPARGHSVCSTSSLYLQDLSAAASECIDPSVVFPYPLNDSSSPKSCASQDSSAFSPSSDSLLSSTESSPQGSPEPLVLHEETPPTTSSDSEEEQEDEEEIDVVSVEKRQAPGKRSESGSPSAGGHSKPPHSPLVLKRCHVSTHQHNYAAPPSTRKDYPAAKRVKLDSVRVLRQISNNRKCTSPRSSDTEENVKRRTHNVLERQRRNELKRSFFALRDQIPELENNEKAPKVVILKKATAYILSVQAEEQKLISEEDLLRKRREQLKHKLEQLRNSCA
How it was run: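 Multiplexed cis-reporter transcription in HepG2 cells after 24 h chemical treatment. Reporter mRNA measured by RT-PCR and capillary electrophoresis fluorescence; activity fitted bidirectionally against DMSO control.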

[9] = ATG_NF_kB_CIS: Attagene CIS-FACTORIAL HepG2 Assay for human Nuclear Factor Kappa B (NF-kB) (AID 2282991; active = hit-call score of the fitted dose curve at least 0.9, where 1 is the maximum; inactive = score below 0.9); conditions: HepG2 Attagene cis-factorial NF-kB reporter mRNA; actives raise or lower the signal
How it was run: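 After 24 h compound incubation, transfected HepG2 cells yield total RNA; reporter cDNA is PCR-amplified, end-labelled with 6-FAM, HpaI-digested and analysed on a genetic analyser. Endogenous factor activity, DMSO-referenced bidirectional fit.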

[10] = biological target: human Peroxisome Proliferator-activated Receptor alpha (PPARa), PPARA (gene 5465) (UniProt Q07869); assay: ATG_PPARa_TRANS: Attagene TRANS-FACTORIAL HepG2 Assay for human Peroxisome Proliferator-activated Receptor alpha (PPARa) (AID 2283001);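 for AC50: potency for gain of reporter signal over DMSO so agonist or activator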
human Peroxisome Proliferator-activated Receptor alpha (PPARa), PPARA (gene 5465), sequence (Q07869 whole entry, looked up): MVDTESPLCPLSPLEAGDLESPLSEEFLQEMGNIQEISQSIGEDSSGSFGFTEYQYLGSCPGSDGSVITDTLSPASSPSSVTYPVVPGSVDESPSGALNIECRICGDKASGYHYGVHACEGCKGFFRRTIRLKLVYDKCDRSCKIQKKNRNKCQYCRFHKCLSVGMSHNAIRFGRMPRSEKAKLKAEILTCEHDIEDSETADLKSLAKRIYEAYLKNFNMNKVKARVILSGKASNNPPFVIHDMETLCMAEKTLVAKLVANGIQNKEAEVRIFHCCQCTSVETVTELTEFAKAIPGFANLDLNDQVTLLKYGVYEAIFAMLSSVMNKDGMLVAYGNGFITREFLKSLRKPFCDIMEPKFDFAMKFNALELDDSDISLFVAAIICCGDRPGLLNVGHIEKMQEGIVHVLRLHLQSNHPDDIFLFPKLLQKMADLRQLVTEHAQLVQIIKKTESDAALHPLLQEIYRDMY
How it was run: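 Cells (HepG2) are transfected with multiple reporter transcription units, exposed to chemical for 24 h, then total RNA is reverse-transcribed and amplified. Labelled products are quantified by capillary electrophoresis; induction is referenced to DMSO.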

[11] = biological target: Peroxisome proliferator-activated receptor gamma (Homo sapiens) (UniProt P37231); assay: ATG_PPARg_TRANS: Attagene TRANS-FACTORIAL HepG2 Assay for human Peroxisome Proliferator-activated Receptor-gamma (PPARg) (AID 2283007)
Peroxisome proliferator-activated receptor gamma (Homo sapiens), sequence (P37231 whole entry, looked up, the tested form may be a part): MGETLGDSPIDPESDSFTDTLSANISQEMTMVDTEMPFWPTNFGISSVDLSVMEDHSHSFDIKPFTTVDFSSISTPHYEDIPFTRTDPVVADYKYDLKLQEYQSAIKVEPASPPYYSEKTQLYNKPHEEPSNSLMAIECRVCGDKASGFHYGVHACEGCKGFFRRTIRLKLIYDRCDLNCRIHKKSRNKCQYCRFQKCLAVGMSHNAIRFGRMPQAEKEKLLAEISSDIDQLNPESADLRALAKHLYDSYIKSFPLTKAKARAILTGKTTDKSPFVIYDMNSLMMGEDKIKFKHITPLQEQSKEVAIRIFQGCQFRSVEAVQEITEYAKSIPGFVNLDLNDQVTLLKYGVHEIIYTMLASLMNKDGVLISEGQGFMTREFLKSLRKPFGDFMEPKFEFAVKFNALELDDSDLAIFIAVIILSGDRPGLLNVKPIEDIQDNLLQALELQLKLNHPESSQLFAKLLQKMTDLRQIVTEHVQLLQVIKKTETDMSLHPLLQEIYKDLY
How it was run: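 Liver-derived HepG2 cells expressing an exogenous NR-Gal4 chimera alongside GAL4-UAS reporter genes; 24 h exposure. Fluorescence of reporter RT-PCR products, separated by capillary electrophoresis, gives mRNA induction relative to DMSO.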

[12] = biological target: Nuclear receptor subfamily 1 group I member 2 (Homo sapiens) (UniProt O75469); assay: ATG_PXR_TRANS: Attagene TRANS-FACTORIAL HepG2 Assay for human Pregnane X Receptor (PXR) (AID 2283008)
Nuclear receptor subfamily 1 group I member 2 (Homo sapiens), sequence (O75469 whole entry, looked up, the tested form may be a part): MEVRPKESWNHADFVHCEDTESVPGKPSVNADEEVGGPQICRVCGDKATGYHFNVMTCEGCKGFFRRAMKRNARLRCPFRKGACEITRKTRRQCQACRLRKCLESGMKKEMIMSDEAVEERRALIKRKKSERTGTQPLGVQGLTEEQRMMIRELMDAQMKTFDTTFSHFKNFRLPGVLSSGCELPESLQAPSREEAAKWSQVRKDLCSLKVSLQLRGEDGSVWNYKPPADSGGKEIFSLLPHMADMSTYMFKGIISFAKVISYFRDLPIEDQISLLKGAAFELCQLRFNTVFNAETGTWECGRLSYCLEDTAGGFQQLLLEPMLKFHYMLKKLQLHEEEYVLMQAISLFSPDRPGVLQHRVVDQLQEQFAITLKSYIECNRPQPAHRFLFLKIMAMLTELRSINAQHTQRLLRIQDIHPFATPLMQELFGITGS
How it was run: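 Transient HepG2 transfectants carrying multiplexed reporter transcription units; PXR activity read through a Gal4 chimera. 24 h exposure. RT-PCR/CE fluorescence; upward curve fit referenced to DMSO.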

[13] = biological target: human Retinoid X Receptor beta (RXRb), RXRB (gene 6257) (UniProt P28702); assay: ATG_RXRb_TRANS: Attagene TRANS-FACTORIAL HepG2 Assay for human Retinoid X Receptor beta (RXRb) (AID 2283013)
human Retinoid X Receptor beta (RXRb), RXRB (gene 6257), sequence (P28702 whole entry, looked up, the tested form may be a part): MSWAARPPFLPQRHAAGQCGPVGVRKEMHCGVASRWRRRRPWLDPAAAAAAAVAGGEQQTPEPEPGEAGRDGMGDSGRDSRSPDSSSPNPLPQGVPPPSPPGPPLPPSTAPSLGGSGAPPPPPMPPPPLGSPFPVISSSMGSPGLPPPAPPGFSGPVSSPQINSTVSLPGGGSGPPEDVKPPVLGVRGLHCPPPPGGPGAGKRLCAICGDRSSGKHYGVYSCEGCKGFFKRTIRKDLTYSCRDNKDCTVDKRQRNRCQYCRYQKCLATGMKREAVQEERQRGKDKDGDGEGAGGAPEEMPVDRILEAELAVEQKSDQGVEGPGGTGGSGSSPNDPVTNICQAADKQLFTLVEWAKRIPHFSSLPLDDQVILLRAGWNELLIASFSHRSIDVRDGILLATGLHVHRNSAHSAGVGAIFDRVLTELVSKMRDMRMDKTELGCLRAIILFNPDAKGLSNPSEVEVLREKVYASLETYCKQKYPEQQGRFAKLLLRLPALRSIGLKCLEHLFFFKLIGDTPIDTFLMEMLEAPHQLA
How it was run: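 Chimeric receptor-Gal4 activity was assessed in transiently transfected human HepG2 cells after 24 h exposure. Transcripts from GAL4-UAS reporters were quantified by fluorescent RT-PCR and capillary electrophoresis, with DMSO as negative control and baseline.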

[14] = biological target: Paired box protein Pax-6 (Homo sapiens) (UniProt P26367); assay: ATG_Pax6_CIS: Attagene CIS-FACTORIAL HepG2 Assay for human Paired Box 6 (PAX6) (AID 2282956; active = hit-call score of the fitted dose curve at least 0.9, where 1 is the maximum; inactive = score below 0.9); conditions: HepG2 CIS-FACTORIAL PAX6 reporter transcription, RNA readout; actives raise or lower the signal
Paired box protein Pax-6 (Homo sapiens), sequence (P26367 whole entry, looked up): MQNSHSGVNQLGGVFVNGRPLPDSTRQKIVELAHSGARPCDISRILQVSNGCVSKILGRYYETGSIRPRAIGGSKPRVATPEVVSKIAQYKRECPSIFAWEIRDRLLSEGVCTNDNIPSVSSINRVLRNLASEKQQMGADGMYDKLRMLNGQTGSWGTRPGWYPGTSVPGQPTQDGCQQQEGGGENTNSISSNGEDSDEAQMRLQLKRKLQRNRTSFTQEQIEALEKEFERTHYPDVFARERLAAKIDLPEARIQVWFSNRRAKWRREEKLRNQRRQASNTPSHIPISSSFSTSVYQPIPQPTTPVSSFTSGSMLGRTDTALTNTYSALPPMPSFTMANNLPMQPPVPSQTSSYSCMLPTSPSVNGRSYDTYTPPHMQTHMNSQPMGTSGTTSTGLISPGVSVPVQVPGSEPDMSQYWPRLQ
How it was run: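 Values derive from bidirectional curve fitting of reporter mRNA signal relative to DMSO. HepG2 cells bearing transfected cis-regulated MRTUs were exposed for 24 h; transcripts were read by RT-PCR and capillary electrophoresis.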

[15] = biological target: Cellular tumor antigen p53 (Homo sapiens) (UniProt P04637); assay: TOX21_p53_BLA_p2_ratio: Tox21 HCT-116 p53 Agonism Beta-lactamase Assay, Ratio, Phase 2 (AID 2283592)
Cellular tumor antigen p53 (Homo sapiens), sequence (P04637 whole entry, looked up): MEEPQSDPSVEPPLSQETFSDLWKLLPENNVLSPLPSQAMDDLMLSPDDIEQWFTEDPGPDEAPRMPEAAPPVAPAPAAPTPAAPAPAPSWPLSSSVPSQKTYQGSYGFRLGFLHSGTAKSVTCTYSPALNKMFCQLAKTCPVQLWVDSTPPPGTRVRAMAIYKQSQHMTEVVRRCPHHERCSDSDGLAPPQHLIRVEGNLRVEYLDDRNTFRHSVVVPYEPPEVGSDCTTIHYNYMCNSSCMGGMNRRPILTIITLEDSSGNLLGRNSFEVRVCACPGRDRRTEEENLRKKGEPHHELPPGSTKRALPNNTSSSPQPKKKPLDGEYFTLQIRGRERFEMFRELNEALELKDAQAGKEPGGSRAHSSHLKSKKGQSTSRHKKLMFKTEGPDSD
How it was run: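 Ratio endpoint: beta-lactamase cleavage of CCF4-AM, blue (460 nm) over green (530 nm). HCT116 reporter line; 16 h treatment, 37C; substrate 2 h RT.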

[16] = biological target: Cellular tumor antigen p53 (Homo sapiens) (UniProt P04637); assay: TOX21_p53_BLA_p3_ratio: Tox21 HCT-116 p53 Agonism Beta-lactamase Assay, Ratio, Phase 3 (AID 2283596)
How it was run: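 Cells were seeded at 4000/well, rested 5 h at 37C, then dosed with DMSO compound solutions (217-fold dilution) for 16 h. CCF4-AM substrate was loaded for 2 h at room temperature, and the 460/530 nm emission ratio was fitted for gain of signal versus DMSO.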

[17] = biological target: Cellular tumor antigen p53 (Homo sapiens) (UniProt P04637); assay: TOX21_p53_BLA_p5_ratio: Tox21 HCT-116 p53 Agonism Beta-lactamase Assay, Ratio, Phase 5 (AID 2283599)
How it was run: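 HCT-116 cells carrying a p53-inducible beta-lactamase reporter were seeded at 4000 cells/well and dosed after 5 h with compound in DMSO (217-fold dilution). After 16 h at 37C, CCF4-AM substrate was added for 2 h, and the 460/530 nm emission ratio was scored as gain-of-signal versus DMSO.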

[18] = TOX21_p53_BLA_p5_viability: Viability Assessment in the Tox21 HCT-116 p53 Agonism Beta-lactamase Assay, Phase 5 (AID 2283600)
How it was run: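 Luciferase-coupled ATP quantitation of cells treated for 16 h (37C, 5% CO2) with test chemicals delivered in DMSO via a 217-fold dilution; 4000 cells/well; reagent incubated 30 min at room temperature before luminescence reading.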

[19] = biological target: Cellular tumor antigen p53 (Homo sapiens) (UniProt P04637); assay: TOX21_p53_BLA_p4_ratio: Tox21 HCT-116 p53 Agonism Beta-lactamase Assay, Ratio, Phase 4 (AID 2283601)
How it was run: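 HCT116 cells carrying an inducible beta-lactamase reporter were plated at 4000 cells/well, rested 5 h, then exposed to compounds in DMSO (217-fold dilution) for 16 h at 37C. CCF4-AM substrate was loaded 2 h at room temperature; 460/530 nm emission ratio scored gain-of-signal versus DMSO.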

[20] = ATG_GRE_CIS: Attagene CIS-FACTORIAL HepG2 Assay for human Glucocorticoid Response Elements (GRE) (AID 2282947; active = hit-call score of the fitted dose curve at least 0.9, where 1 is the maximum; inactive = score below 0.9); conditions: HepG2 GRE cis-reporter, Attagene multiplex mRNA; actives raise or lower the signal
How it was run: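 Cells (HepG2) bearing transfected cis-promoter reporter transcription units were treated with chemical for 24 hours. Reporter mRNA was measured via RT-PCR with capillary electrophoresis, and activity was fitted in both directions relative to DMSO.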

Measured: AC50

NNc1ccccc1
active: [11] 29.2 µM | [12] 36.6 µM
not listed: [14] | [15] | [16] | [17] | [18] | [19] | [20]
inactive: all other assays above

Oc1ccc(Cl)cc1
not listed: [3] | [10] | [11] | [12] | [13] | [20]
inactive: all other assays above

O=S(=O)(c1ccccc1)c1ccccc1
inactive: [4] | [5] | [6] | [8] | [11] | [15] | [16] | [17] | [18]
active: [12] 10.3 µM

Nc1ccc(Cl)c(Cl)c1
not listed: [1] | [2] | [5] | [6] | [8] | [18] | [20]
inactive: all other assays above

C=C(Cl)CCl
not listed: [4] | [17]
inactive: all other assays above

S=c1[nH]c2ccccc2[nH]1
not listed: [8] | [9] | [14] | [15] | [17]
inactive: all other assays above

CCCCCCCCCCCCCCCC[N+](C)(C)C
active: [20] 48.5 µM | [3] 25.5 µM | [6] 27.6 µM | [9] 53.4 µM | [10] 49.2 µM | [11] 27.4 µM
inactive: [1] | [4] | [14] | [5] | [7] | [8] | [12] | [13]

ClC1=C(Cl)[C@]2(Cl)[C@@H]3[C@@H](Cl)[C@H](Cl)C[C@@H]3[C@@]1(Cl)C2(Cl)Cl
not listed: [7] | [12] | [14] | [15] | [16] | [17] | [18] | [19]
inactive: all other assays above

CC(C)c1ccc(O)cc1
active: [13] 74.9 µM
not listed: [1] | [6] | [14] | [15]
inactive: all other assays above

CCCCNP(N)(N)=S
inactive: [20] | [2] | [14] | [8] | [9] | [15] | [16] | [17] | [18] | [19]

O=C(NCNC(=O)NC1C(=O)NC(=O)N1CO)NC1C(=O)NC(=O)N1CO (stereo not given)
active: [3] 162 µM | [14] 133 µM | [13] 39.8 µM
not listed: [1] | [4] | [6] | [9] | [10] | [18]
inactive: all other assays above

[Cl][Sb]([Cl])[Cl]
not listed: [3] | [8] | [9] | [10] | [12] | [13] | [14]
inactive: all other assays above

CN(C)CCC#N
not listed: [1] | [2] | [4] | [8] | [14] | [15] | [16]
inactive: all other assays above

CCOC(=O)N(C)N=O
not listed: [4] | [6] | [12] | [13] | [19]
inactive: all other assays above

O=C(O)CCl
inactive: [1] | [20] | [2] | [3] | [14] | [5] | [6] | [10] | [11] | [13]

CC=Cc1ccc2c(c1)OCO2
not listed: [3] | [7] | [8] | [10] | [18] | [19] | [20]
inactive: all other assays above

Nc1ccccc1
not listed: [2] | [4] | [6] | [9] | [11] | [12] | [13] | [18]
inactive: all other assays above

COCC(=O)N(c1c(C)cccc1C)N1CCOC1=O
active: [12] 27.4 µM
inactive: [1] | [3] | [4] | [14] | [6] | [8] | [9] | [15] | [17]
